Reference: PubChem BioAssay (NCI)
About 83,000 compounds went through this panel and 20% of them were active in at least one assay; those are over-represented in the sample as a whole.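 Results are percent growth after 48 hours of single-concentration exposure. 100 means growth as in untreated cells, lower positive values show inhibition; negative values down to -100 show cell death.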 A number with no mark means an inactive call. Calls of active or inactive are those of the source. Rule for the calls: active = growth percent below 10; inactive = the rest.

Legend:
Experiment in all cases: NCI-60 one-dose screen, 48 h (100 = growth as untreated, 0 = no growth, -100 = all killed)
Settings in all cases: 10 µM unless noted
SR leukemia = test system: SR leukemia
RPMI-8226 leukemia = test system: RPMI-8226 leukemia
OVCAR-8 ovarian = test system: OVCAR-8 ovarian
OVCAR-4 ovarian = test system: OVCAR-4 ovarian
SK-OV-3 ovarian = test system: SK-OV-3 ovarian
IGROV1 ovarian = test system: IGROV1 ovarian
OVCAR-3 ovarian = test system: OVCAR-3 ovarian
HS 578T breast = test system: HS 578T breast
NCI/ADR-RES ovarian = test system: NCI/ADR-RES ovarian
T-47D breast = test system: T-47D breast
BT-549 breast = test system: BT-549 breast
MDA-MB-435 melanoma = test system: MDA-MB-435 melanoma
SW-620 colon = test system: SW-620 colon
MCF7 breast = test system: MCF7 breast
HCT-116 colon = test system: HCT-116 colon
KM12 colon = test system: KM12 colon
HCC-2998 colon = test system: HCC-2998 colon
OVCAR-5 ovarian = test system: OVCAR-5 ovarian

Structure (SMILES) | growth (SR leukemia) | growth (RPMI-8226 leukemia) | growth (OVCAR-8 ovarian) [%] | growth (OVCAR-4 ovarian) | growth (SK-OV-3 ovarian) | growth (IGROV1 ovarian) | growth (OVCAR-3 ovarian) | growth (HS 578T breast) | growth (NCI/ADR-RES ovarian) | growth (T-47D breast) | growth (BT-549 breast) | growth (MDA-MB-435 melanoma) | growth (SW-620 colon) | growth (MCF7 breast) | growth (HCT-116 colon) | growth (KM12 colon) | growth (HCC-2998 colon) | growth (OVCAR-5 ovarian)
COc1ccc(C2=Nc3c/c(=C\c4c(O)[nH]c5ccc(Cl)cc45)ccc3=N2)cc1 | 2.44% (active) | 22.7% | 51.7 | 64.2% | 64.6% | 75.3% | 32.7% | 41.8% | 12.7% | 53.7% | 35.3% | -68.5% (active) | 5.99% (active) | 0.287% (active) | 33.6% | 17.1% | – | –
O=C(/C=C/c1cn(-c2ccccc2)nc1-c1ccc([N+](=O)[O-])cc1)c1ccc(Cl)cc1 | -22.6% (active) | 38.3% | 38.1 | -21.8% (active) | 66.5% | 48% | 10.6% | -12% (active) | 41.1% | 31.4% | 62.7% | 59.5% | -27.6% (active) | 25.4% | -12.6% (active) | 41.8% | – | –
COc1cc(-c2nc(SCCC(C)C)nc(Nc3ccccc3Cl)c2C#N)cc(OC)c1OC | 102% | 101% | 101 | 90.2% | 120% | 91.6% | 105% | 95.6% | 101% | 81.5% | 88.4% | 96.6% | 102% | 85.7% | 89.3% | 96.3% | 109% | –
CN1CCN(Cc2ccc3c(NNC(=O)c4ccccc4)nc4cc(F)ccc4n23)CC1 | 7.6% (active) | 26.4% | – | 24.1% | 37.1% | 21.7% | 38.9% | 70.6% | 8.77% (active) | 24.7% | 49% | 28.1% | 25.3% | 13.9% | 27% | 20% | 32.1% | 59.2%
CC(=O)n1nc(C(=O)OC(C)C)c2cc(C)c(C)cc21 | 84.6% | 85% | – | 2.77% (active) | 98.6% | 106% | 108% | 96.6% | 101% | 88.7% | – | 98.6% | 98.8% | 90.8% | 83.8% | 105% | 105% | 118%
CC(C)NC1CCC(Nc2ccnc3cc(Cl)ccc23)CC1 (centres undefined) | 84% | 76% | – | 79.5% | 93% | 109% | 109% | 96.6% | 108% | 80.3% | 88.8% | 96% | 91.7% | 93.3% | 76.6% | – | 101% | 104%
CN(CCn1sc(=O)n(Cc2ccccc2)c1=O)Cc1ccc2c(Cl)cc(Cl)c(O)c2n1 | 39.2% | 45% | – | 59.3% | 65.4% | 37.3% | 18.9% | 68.1% | 6.83% (active) | 44.9% | 70.5% | 55.8% | – | 29.9% | 19% | 37.1% | 52.2% | 61.4%
COc1ccc(-c2csc(N(C(=O)N3CCN(c4cc5c(cc4F)c(=O)c(C(=O)O)cn5C4CC4)CC3)c3ccccc3)n2)cc1 | 10.4% | 16% | – | 33.3% | 21.8% | 17.1% | 8.09% (active) | 40.3% | 11.8% | 17.1% | -4.67% (active) | 16.9% | 17.4% | 8.74% (active) | 6.33% (active) | 5.96% (active) | 24.1% | –
COc1cc2oc(-c3cccc(NC(=O)c4cccc(Br)c4)c3)cc(=O)c2c(OC)c1OC | 43.2% | 25.5% | – | 58.7% | 92.5% | 58.8% | 66.5% | 47.1% | 53.1% | 27.7% | 50.2% | 57.4% | – | 54.8% | 40.2% | 40.4% | 57.8% | 87.7%
CCc1nc2c(=O)[nH]cnc2o1 | 92.8% | 109% | – | 96.2% | 110% | 111% | 111% | 102% | 101% | 105% | 102% | 110% | 106% | 96.4% | 103% | 110% | 109% | 107%
Nc1c(C(=O)Nc2ccccc2Cl)sc2nc3c(cc12)C(O)CCC3 (centres undefined) | 13.4% | 25.2% | – | – | 42.9% | 57.2% | 15.5% | 58.5% | 18.8% | 38.6% | 52.1% | 1.93% (active) | 49.3% | 24.4% | 29.3% | 31.9% | – | 80.6%
CCc1n(Cc2ccc3ccccc3c2)cc[n+]1Cc1ccc2ccccc2c1 | -28% (active) | -23.1% (active) | – | 2.44% (active) | 9.89% (active) | -21.7% (active) | -16.3% (active) | – | 92.5% | -10.2% (active) | -2.05% (active) | -22.1% (active) | 16% | 2.44% (active) | 4.69% (active) | -52.2% (active) | -6.82% (active) | 8.92% (active)
COc1ccc2[nH]cc(-c3nc(-c4c[nH]c5ccncc45)cs3)c2c1 | 0.735% (active) | -20% (active) | – | 47.3% | 86.3% | 64.7% | -13.2% (active) | 93.2% | 59.9% | 61.5% | 74% | -76.3% (active) | -61.4% (active) | 5.44% (active) | -62% (active) | 21.1% | -45.8% (active) | 45.3%
Cc1ccc(/C=C2\CN(C(=O)OC(C)(C)C)C/C(=C\c3ccc(C)cc3)C2=O)cc1 | -13.1% (active) | -25.8% (active) | – | 65.4% | 104% | 69.3% | 7.18% (active) | 59.6% | 76.3% | 61.1% | 99.9% | -44.4% (active) | – | 15.7% | -44.4% (active) | -16% (active) | 29.5% | 112%
C#CCOc1cccc(Nc2ncnc3c(NC(=O)C=C)cccc23)c1 | 9.57% (active) | -10% (active) | – | 73.9% | 49% | 31% | 10.9% | 25% | 18.1% | 4.83% (active) | 8.49% (active) | 2.2% (active) | 15.2% | 16.4% | 6.27% (active) | 9.96% (active) | 79% | 88%
O=C1C(Cl)=C(Nc2ccc(O)cc2)C(=O)N1Cc1ccc(Cl)cc1 | 5.96% (active) | 26.1% | – | 77.5% | 88.1% | 30.5% | 40.8% | – | 81.3% | 66.5% | 43.2% | -30.6% (active) | 17.6% | 18.1% | 30.9% | 14.9% | 79.9% | 85.3%
O=C(COc1ccc(-c2nc3ccccc3[nH]2)cc1)N=Nc1c(O)[nH]c2ccc(Cl)cc12 | 11.2% | 57.4% | – | 60.7% | 103% | 88% | 63.7% | 72.4% | 107% | 65.4% | 110% | 93.9% | 40.6% | 22.3% | 47.2% | 15.3% | 65.2% | 104%
CC(C)=CCC[C@](C)(O)[C@H]1CC[C@]2(C)[C@@H]1CC[C@@H]1[C@@]3(C)Cc4nccnc4C(C)(C)[C@@H]3CC[C@]12C | 43.7% | 43.2% | – | 90.1% | 84.1% | 104% | 90.3% | 97.6% | 83.6% | 51.5% | 74.8% | 64.6% | 71.1% | -59.3% (active) | 46.9% | 75% | 79.4% | 89.9%
